# GSTO1 inh – counter-screen for RBBP9 inhibitors: inhibitors of human GSTO1; P78417; recombinant GSTO1, activity-based probe fluorescence polarization; inhibition, % at 5.96 µM; 300,000 tested, 1.1% active;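 active = inhibition above the campaign mean inhibition plus 3 SD, cut at about 35% in these data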;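 also: 0% = GSTO1-1 with DMSO and 100% = wells lacking GSTO1-1 enzyme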
# PME-1 inh – PME-1 (human) inhibition. Q9Y570. recombinant PME-1, FP-Rh probe fluorescence polarization. inhibition, % at 5.9 µM. 320,000 tested, 0.53% active. AID 2130;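 active = inhibition above the campaign mean of all compounds plus 3 SD, cut at about 26% in these data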;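 also: competitive labeling of PME-1 active site by serine hydrolase directed probe; 0% = PME-1 with DMSO and 100% = wells lacking PME-1 enzyme; inhibitors block probe labeling so polarization falls and inhibition rises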
# Target sequence (Q9Y570 whole entry, looked up): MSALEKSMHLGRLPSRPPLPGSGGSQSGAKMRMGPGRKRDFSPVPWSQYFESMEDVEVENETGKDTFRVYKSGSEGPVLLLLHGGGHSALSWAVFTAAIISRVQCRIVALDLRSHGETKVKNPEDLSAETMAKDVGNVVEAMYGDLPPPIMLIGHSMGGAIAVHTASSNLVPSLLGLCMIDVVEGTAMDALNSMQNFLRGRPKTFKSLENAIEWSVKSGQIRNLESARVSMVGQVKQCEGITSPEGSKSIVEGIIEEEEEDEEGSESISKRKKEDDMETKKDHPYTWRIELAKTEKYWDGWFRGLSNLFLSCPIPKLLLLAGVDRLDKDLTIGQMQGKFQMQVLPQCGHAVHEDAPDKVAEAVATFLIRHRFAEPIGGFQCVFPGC
# Fam108B inh – blocks mouse Fam108B hydrolase in RBBP9 counter-screen | recombinant Fam108B, FP-Rh probe fluorescence polarization | inhibition, % at 9.51 µM | 300,000 tested, 0.33% active | AID 1947;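 active = inhibition above the screen mean inhibition plus 3 SD, computed separately per campaign, cut at about 18% in these data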;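 also: inhibitors lower polarization as less probe binds the enzyme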
# PAD4 FP inh – inhibitors of human PAD4. Q9UM07. recombinant PAD4, RCA probe fluorescence polarization. inhibition, % at 6.36 µM. 330,000 tested, 0.41% active;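 active = percent inhibition above a cutoff equal to the mean of all tested compounds plus 3 SD, cut at about 15% in these data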;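 also: 0% = PAD4 with RCA probe and DMSO and 100% = probe without PAD4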
# pPAFAH inh – pPAFAH (human) enzyme inhibition; 330,000 tested, 1.5% active; inhibition, % at 3.39 µM; recombinant pPAFAH, FP-rhodamine probe fluorescence polarization; AID 463082; Q13093;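 active = inhibition above the mean inhibition across the screen plus 3 SD, cut at about 25% in these data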;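 also: inhibitors block binding of the rhodamine activity-based probe so polarization drops; 0% = enzyme with DMSO and 100% = wells lacking pPAFAH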
# pPAFAH FP conf – confirmation of human plasma PAF acetylhydrolase (pPAFAH) inhibitors. shares compounds with pPAFAH inh. recombinant pPAFAH, FP-Rh probe fluorescence polarization. inhibition, % at 3.39 µM. 2,300 tested, 72% active. AID 463230;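 active = mean inhibition of the triplicate above the hit cutoff set for the earlier primary screen, cut at about 25% in these data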;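 also: 0% = enzyme with DMSO and 100% = wells lacking pPAFAH enzyme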
# Numbers without * were called inactive; . = no result shown; ! = not active in a repeat. A selection: hits, their analogues and other compounds. The true share with any hit is near 2.3%.
SMILES,GSTO1 inh,PME-1 inh,Fam108B inh,PAD4 FP inh,pPAFAH inh,pPAFAH FP conf
CCOC(=O)c1c(C)oc2ccc(NS(=O)(=O)c3ccc(C(=O)O)cc3)cc12,7,-1,5,4,7,.
COCCN=c1scc(-c2cccs2)n1/N=C/c1ccc(O)c(O)c1O,17,9,-2,-2,44*,75*
Cc1cc(/C=C2\C(=N)N3N=C(c4ccco4)SC3=NC2=O)c(C)n1Cc1ccccc1,-49,5,9,0,36*,70*
Clc1cccc(-c2ccc(C3Nc4cccc5cccc(c45)N3)o2)c1,.,.,.,-3,39*,38*
COc1ccccc1N(CC(O)CN1CCC(C)CC1)S(=O)(=O)c1ccccc1 (stereo unspecified),4,-4,2,2,5,.
CCOC(=O)C(C)/C(C)=N/NC(=O)c1cc2ccccc2cc1O (stereo unspecified),-9,8,11,3,46*,4
CC(C)NS(=O)(=O)c1ccc(CCC(=O)NCc2ccccn2)cc1,6,-1,-2,-2,-3,.
COc1ccc(NC(=O)CN(c2c(C)cccc2C)S(C)(=O)=O)cc1,3,-5,-3,0,4,.
CCCCC1=CC2=CC(=O)C(C)(OC(=O)CC)C(=O)C2=CN1c1ccccc1 (stereo unspecified),18,3,5,-8,5,.
CCOC(=O)c1c(NC(=O)Cn2cnc([N+](=O)[O-])n2)sc(C)c1C,0,-2,0,-4,3,.
COc1ccc(C(C(=O)NCC2CCCO2)N(Cc2cccs2)C(=O)c2snc(C(N)=O)c2N)cc1OC (stereo unspecified),0,6,-2,2,38*,5
CC1CCCC(C)N1C(=O)COC(=O)CNC(=O)c1ccccc1 (stereo unspecified),.,-4,.,-5,-2,.
COc1ccc(C(=O)N/N=C/c2c[nH]c3ccccc23)cc1,-6,8,-3,-4,-1,.
COc1ccc(/C=N/N=C2/NC(=O)C(CC(=O)O)S2)cc1OCc1ccc(Cl)cc1 (stereo unspecified),2,11,-6,-3,10,.
Cc1ccc([N+](=O)[O-])cc1N(CC(=O)NC1CCCC1)S(C)(=O)=O,23,-9,-4,-1,-9,.
CCCOC(=O)c1cc(-c2ccc(/C=C3/C(=O)N(C)C(=O)C(C#N)=C3C)o2)ccc1Cl,8,-7,8,-16,58*,26*
C=CCOc1ccc(C(=O)c2ccccc2)c(OCC(=O)NC2(C#N)CCCC2)c1,-5,6,-2,-4,35*,20
CCOC(=O)NC1(Nc2ccc(C)cc2)Oc2ccccc2O1,82*,4,2,-3,46*,5
Nc1c(C(=O)Nc2nc3ccccc3s2)sc2nc(-c3cccs3)ccc12,9,34*,8,3,50*,43*
CC1(C)Cc2ccccc2C(=NCC(=O)O)N1,-1,-2,3,-5,35*,2
CCn1nc(NS(=O)(=O)c2ccc([N+](=O)[O-])cc2)c2cc3ccccc3nc21,7,-1,3,4,9,.
CCCC(=O)Nc1sc(C)c(C)c1C#N,-8,-2,-2,-3,1,.
Cc1ccc(C(NC(=O)C(C)C)c2cc([N+](=O)[O-])c3cccnc3c2O)cc1 (stereo unspecified),-8,4,2,-5,54*,74*
Cc1cccc(C)c1OC(=O)CCN1C(=O)C2C3C=CC(C4CC34)C2C1=O (stereo unspecified),5,2,3,-2,-5,.
Cc1ccc(C(=O)NNC(=O)CCCN2C(=O)/C(=C/c3ccccc3Cl)SC2=S)cc1,-2,-8,-1,-3,46*,53*
SMILES,GSTO1 inh,PME-1 inh,Fam108B inh,PAD4 FP inh,pPAFAH inh,pPAFAH FP conf
O=S(=O)(Nc1ccc(-c2csc(-c3ccccc3)n2)cc1)c1ccc(F)cc1,-11,-46,-29,-2,-16,.
CCOC(=O)c1c(-c2ccc(C)c(C)c2)csc1NC(=O)C1CC=CCC1C(=O)O (stereo unspecified),-10,-3,-3,-4,41*,39*
CSCCC(NC(=O)c1ccco1)C(=O)Nc1ccc(C)c(S(=O)(=O)N2CCOCC2)c1 (stereo unspecified),1,0,3,-1,2,.
O=C1CS(=O)(=O)N(Cc2cccc(F)c2)c2ccc(Br)cc21,.,-12,.,-14,1,.
CCCCCCCc1nn2c(=O)cc(O)nc2s1,10,-10,3,-5,47*,10
CC(C)NC(=O)N(C)C[C@H]1Oc2ccc(NS(=O)(=O)c3ccc(Cl)cc3)cc2CC(=O)N([C@@H](C)CO)C[C@@H]1C,.,.,.,1,8,.
Cc1ccccc1S(=O)(=O)Cc1ccc(C(=O)NCCCN2CCCC2)o1,-2,-7,1,0,35*,0
CCOC(=O)c1cccc(NC(=O)CSc2nnc(C)n2CC2CCCO2)c1 (stereo unspecified),4,1,-1,2,3,.
CCc1c(C)sc(NC(=O)CC#N)c1C#N,31,-2,12,-6,35*,15
Clc1ccc(CNc2ccc(CNc3ncn[nH]3)cc2)c(Cl)c1,5,11,4,-1,37*,20
Cc1ccc(NC(=O)c2cc3c(=O)oc4ccc(C)cc4c3s2)nc1,8,-3,-14,-3,66*,6
CCN(CC)c1ccc(/C=C2/C(=O)N(c3ccc([N+](=O)[O-])cc3)N=C2N2CCOCC2)cc1,5,1,4,-1,2,.
CCCc1ccc2oc(C(=O)N3CCN(C4CCS(=O)(=O)C4)CC3)c(C)c2c1 (stereo unspecified),1,2,-1,1,22,.
N[C@@H](Cc1cc(I)c(Oc2ccc(O)c(I)c2)c(I)c1)C(=O)O,34,-10,9,-15,69*!,71*
O=C(O/N=C(\c1ccccc1)c1ccncc1)c1ccccc1Cl,7,2,0,-5,45*,23
O=C(CN(c1cccc([N+](=O)[O-])c1)S(=O)(=O)c1ccccc1)N1CCCCC1,6,-4,-2,2,3,.
N#CC1=C(N)N2C(=C(C#N)C1c1ccc(Br)cc1)Nc1ccccc12 (stereo unspecified),-12,2,9,-5,63*,71*
CC(=O)Nc1ccc(C=NNc2ccc(S(=O)(=O)Nc3ccccc3C(=O)O)cc2[N+](=O)[O-])cc1,.,.,.,5,64*,66*
CN(C)CC/C=C1/c2ccccc2COc2ccc(CC(=O)O)cc21,2,3,-3,-2,60*,4
CCCCC1=CC2=CC(=O)C(C)(OC(=O)CC)C(=O)C2=CN1C1CCCC1 (stereo unspecified),4,0,4,-6,4,.
CC(NC(=O)c1ccccc1)C(=O)NNC(=O)c1ccccc1Cl (stereo unspecified),.,-6,.,3,-1,.
